# What was measured:
# Test in all cases: DAPPL (digital affinity profiling via proximity ligation, sequencing); 10 mM Tris-HCl pH 7.5, 50 mM NaCl, 1 mM DTT, 4% glycerol, room temperature, 30 min; GST-TFs on glutathione beads, 16-mer random dsDNA library, 0.1% formaldehyde crosslink after washing; high values mean tight binding
# FLI1 = target: T1, FLI1 (Homo sapiens, UniProt Q01543 1-452); conditions: protein: recombinant; tags: N-terminal GST; dsDNA, one strand shown
# T1 sequence: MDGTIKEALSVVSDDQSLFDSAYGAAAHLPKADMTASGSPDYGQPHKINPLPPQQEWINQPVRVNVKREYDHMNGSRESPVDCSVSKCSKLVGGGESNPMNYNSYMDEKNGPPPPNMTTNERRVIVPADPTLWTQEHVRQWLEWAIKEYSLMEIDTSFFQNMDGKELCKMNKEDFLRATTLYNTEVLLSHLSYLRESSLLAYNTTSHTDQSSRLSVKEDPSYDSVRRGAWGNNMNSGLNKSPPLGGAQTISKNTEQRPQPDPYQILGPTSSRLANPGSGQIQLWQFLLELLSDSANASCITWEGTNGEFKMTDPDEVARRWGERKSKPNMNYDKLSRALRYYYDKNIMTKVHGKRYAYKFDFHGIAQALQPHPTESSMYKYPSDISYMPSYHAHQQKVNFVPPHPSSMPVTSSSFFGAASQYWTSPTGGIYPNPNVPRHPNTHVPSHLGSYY
# In short: (§1)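 Human transcription factors carrying a GST fusion were produced in yeast, bound to glutathione beads, tagged with DNA barcodes and pooled together with a tag-only sample. Each pool was held with 200 nmole of a random double-stranded 16-mer DNA library in Tris/NaCl/DTT/glycerol buffer for 30 min at room temperature, then washed, crosslinked in 0.1% formaldehyde, proximity-ligated with BsaI/T4 ligase (1 h, 37 °C), PCR-amplified and sequenced on an Illumina NextSeq500. Binding signal is the read frequency of each hexamer for a given factor divided by its frequency in the tag-only sample.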
# ELK1 = target: T2, ELK1 (Homo sapiens, UniProt P19419 1-428); conditions: protein: recombinant; tags: N-terminal GST; dsDNA, one strand shown
# T2 sequence: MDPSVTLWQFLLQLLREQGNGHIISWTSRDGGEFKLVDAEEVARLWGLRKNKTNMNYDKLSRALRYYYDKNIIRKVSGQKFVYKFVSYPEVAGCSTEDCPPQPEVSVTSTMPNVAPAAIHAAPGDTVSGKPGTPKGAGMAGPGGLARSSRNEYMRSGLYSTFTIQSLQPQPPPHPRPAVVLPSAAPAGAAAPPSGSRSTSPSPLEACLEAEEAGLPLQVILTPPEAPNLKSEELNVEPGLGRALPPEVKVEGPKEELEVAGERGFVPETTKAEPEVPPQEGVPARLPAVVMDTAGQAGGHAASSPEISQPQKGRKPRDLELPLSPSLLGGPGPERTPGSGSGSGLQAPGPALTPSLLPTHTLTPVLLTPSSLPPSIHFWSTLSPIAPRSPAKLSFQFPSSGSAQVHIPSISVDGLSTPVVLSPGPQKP
# In short: as §1
# GABPA = target: T3, GABPA (Homo sapiens, UniProt Q06546 1-454); conditions: protein: recombinant; tags: N-terminal GST; dsDNA, one strand shown
# T3 sequence: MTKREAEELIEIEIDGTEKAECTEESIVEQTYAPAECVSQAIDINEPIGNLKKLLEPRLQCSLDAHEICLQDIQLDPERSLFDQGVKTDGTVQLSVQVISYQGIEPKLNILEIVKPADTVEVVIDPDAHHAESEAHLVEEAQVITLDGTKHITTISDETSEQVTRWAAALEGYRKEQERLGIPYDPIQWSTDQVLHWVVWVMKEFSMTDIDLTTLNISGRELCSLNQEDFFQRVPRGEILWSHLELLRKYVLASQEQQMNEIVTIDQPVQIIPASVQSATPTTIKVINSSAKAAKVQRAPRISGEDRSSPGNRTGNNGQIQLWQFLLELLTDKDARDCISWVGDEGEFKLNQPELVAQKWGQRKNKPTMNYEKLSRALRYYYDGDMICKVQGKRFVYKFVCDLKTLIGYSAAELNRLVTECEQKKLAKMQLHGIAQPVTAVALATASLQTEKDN
# In short: as §1
# ERG = target: T4, ERG (Homo sapiens, UniProt P11308 1-479); conditions: protein: recombinant; tags: N-terminal GST; dsDNA, one strand shown
# T4 sequence: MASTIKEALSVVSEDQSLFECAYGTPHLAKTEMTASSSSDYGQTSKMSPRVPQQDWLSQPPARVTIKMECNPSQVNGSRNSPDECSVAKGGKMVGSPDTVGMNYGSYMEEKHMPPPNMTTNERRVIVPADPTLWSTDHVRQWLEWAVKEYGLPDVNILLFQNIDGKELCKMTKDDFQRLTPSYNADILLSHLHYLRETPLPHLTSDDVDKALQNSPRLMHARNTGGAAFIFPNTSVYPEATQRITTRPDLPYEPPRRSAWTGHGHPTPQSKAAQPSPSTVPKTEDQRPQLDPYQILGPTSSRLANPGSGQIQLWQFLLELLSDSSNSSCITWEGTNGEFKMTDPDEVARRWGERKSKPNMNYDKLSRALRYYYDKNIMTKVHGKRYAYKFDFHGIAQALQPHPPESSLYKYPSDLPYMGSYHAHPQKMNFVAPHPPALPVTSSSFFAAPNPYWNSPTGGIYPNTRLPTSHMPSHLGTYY
# In short: as §1
# ELF1 = ELF1 (Homo sapiens, UniProt P32519 1-619); conditions: protein: recombinant; tags: N-terminal GST; dsDNA, one strand shown
# In short: as §1
# EHF = target: T5, EHF (Homo sapiens, UniProt Q9NZC4 1-300); conditions: protein: recombinant; tags: N-terminal GST; dsDNA, one strand shown
# T5 sequence: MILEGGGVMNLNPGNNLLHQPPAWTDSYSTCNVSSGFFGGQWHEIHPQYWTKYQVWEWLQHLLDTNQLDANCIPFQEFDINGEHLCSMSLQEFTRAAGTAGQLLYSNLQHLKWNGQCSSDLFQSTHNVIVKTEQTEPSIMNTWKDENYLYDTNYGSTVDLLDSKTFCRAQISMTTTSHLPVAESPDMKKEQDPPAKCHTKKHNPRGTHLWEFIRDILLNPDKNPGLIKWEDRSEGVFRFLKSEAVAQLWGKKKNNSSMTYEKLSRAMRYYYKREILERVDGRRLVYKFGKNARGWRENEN
# In short: as §1
# SPI1 = SPI1 (Homo sapiens, UniProt P17947 1-270); conditions: protein: recombinant; tags: N-terminal GST; dsDNA, one strand shown
# In short: as §1
# SPIB = SPIB (Homo sapiens, UniProt Q01892 1-262); conditions: protein: recombinant; tags: N-terminal GST; dsDNA, one strand shown
# In short: as §1
# ELK3 = target: T6, ELK3 (Homo sapiens, UniProt P41970 1-407); conditions: protein: recombinant; tags: N-terminal GST; dsDNA, one strand shown
# T6 sequence: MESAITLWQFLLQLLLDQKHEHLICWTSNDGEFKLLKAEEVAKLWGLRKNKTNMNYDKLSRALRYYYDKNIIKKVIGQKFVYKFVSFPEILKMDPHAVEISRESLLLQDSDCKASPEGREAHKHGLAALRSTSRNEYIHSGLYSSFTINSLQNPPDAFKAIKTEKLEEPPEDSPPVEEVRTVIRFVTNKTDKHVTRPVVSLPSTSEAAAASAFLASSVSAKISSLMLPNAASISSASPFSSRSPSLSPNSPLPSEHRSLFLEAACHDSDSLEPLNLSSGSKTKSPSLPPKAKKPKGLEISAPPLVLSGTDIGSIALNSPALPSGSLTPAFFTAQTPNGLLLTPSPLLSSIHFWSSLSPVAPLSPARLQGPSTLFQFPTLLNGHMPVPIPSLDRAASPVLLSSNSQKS
# In short: as §1
# FEV = target: T7, FEV (Homo sapiens, UniProt Q99581 1-238); conditions: protein: recombinant; tags: N-terminal GST; dsDNA, one strand shown
# T7 sequence: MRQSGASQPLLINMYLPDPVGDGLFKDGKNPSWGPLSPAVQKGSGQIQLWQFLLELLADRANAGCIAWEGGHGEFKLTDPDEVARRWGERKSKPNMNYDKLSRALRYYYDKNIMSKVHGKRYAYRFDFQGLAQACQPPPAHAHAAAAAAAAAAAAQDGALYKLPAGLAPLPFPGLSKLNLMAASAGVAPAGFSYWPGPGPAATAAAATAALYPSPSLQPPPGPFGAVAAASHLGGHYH
# In short: as §1
# ETV5 = ETV5 (Homo sapiens, UniProt P41161 1-510); conditions: protein: recombinant; tags: N-terminal GST; dsDNA, one strand shown
# In short: as §1
# HSF1 = HSF1 (Homo sapiens, UniProt Q00613 1-529); conditions: protein: recombinant; tags: N-terminal GST; chain copies: 3; dsDNA, one strand shown
# In short: as §1
# SPIC = target: T8, SPIC (Homo sapiens, UniProt Q8N5J4 1-248); conditions: protein: recombinant; tags: N-terminal GST; dsDNA, one strand shown
# T8 sequence: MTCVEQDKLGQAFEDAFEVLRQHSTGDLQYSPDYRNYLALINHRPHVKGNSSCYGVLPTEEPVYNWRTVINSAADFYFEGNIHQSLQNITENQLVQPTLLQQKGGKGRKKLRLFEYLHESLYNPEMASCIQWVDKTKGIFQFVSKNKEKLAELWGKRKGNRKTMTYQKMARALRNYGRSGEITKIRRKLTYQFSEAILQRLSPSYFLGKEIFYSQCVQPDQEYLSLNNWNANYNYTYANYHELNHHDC
# In short: as §1
# ELF4 = ELF4 (Homo sapiens, UniProt Q99607 1-663); conditions: protein: recombinant; tags: N-terminal GST; dsDNA, one strand shown
# In short: as §1
# ELK4 = target: T9, ELK4 (Homo sapiens, UniProt P28324-2 1-405); conditions: protein: recombinant; tags: N-terminal GST; dsDNA, one strand shown
# T9 sequence: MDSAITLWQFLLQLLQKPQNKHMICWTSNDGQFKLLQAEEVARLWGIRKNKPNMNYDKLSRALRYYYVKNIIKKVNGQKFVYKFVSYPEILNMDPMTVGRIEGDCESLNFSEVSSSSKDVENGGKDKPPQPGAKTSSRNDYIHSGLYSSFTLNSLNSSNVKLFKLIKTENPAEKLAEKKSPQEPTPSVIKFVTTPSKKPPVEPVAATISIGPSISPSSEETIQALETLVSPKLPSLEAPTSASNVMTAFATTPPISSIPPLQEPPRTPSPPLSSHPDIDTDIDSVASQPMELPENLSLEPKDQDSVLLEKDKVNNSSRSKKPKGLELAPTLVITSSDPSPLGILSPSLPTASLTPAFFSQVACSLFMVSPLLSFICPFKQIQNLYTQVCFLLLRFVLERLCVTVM
# In short: as §1
# ETV2 = target: T10, ETV2 (Homo sapiens, UniProt O00321 1-342); conditions: protein: recombinant; tags: N-terminal GST; dsDNA, one strand shown
# T10 sequence: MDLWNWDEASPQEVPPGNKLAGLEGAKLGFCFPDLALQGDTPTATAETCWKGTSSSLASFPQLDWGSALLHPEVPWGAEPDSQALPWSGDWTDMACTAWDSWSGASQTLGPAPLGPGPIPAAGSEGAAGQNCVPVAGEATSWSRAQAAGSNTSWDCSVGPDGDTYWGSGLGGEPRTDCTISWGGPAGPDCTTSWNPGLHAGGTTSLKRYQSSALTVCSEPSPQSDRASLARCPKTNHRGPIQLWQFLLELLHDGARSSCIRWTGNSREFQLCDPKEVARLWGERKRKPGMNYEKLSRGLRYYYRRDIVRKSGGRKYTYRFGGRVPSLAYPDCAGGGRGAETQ
# In short: as §1
# ELF3 = target: T11, ELF3 (Homo sapiens, UniProt P78545 1-371); conditions: protein: recombinant; tags: N-terminal GST; dsDNA, one strand shown
# T11 sequence: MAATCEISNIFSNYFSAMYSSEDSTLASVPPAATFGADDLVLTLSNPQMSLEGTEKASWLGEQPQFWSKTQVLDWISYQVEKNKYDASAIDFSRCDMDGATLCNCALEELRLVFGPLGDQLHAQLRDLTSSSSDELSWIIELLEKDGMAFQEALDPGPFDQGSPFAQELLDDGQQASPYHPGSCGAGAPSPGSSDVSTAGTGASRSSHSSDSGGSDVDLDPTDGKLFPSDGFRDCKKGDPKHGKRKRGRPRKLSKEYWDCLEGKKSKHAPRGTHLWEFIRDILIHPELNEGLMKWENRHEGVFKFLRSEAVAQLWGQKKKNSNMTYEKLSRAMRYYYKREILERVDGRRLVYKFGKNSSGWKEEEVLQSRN
# In short: as §1
# CRX = CRX (Homo sapiens, UniProt O43186 1-299); conditions: protein: recombinant; tags: N-terminal GST; dsDNA, one strand shown
# In short: as §1
# ETV1 = ETV1 (Homo sapiens, UniProt P50549 1-477); conditions: protein: recombinant; tags: N-terminal GST; dsDNA, one strand shown
# In short: as §1
# ELF4, sequence (Q99607 whole entry): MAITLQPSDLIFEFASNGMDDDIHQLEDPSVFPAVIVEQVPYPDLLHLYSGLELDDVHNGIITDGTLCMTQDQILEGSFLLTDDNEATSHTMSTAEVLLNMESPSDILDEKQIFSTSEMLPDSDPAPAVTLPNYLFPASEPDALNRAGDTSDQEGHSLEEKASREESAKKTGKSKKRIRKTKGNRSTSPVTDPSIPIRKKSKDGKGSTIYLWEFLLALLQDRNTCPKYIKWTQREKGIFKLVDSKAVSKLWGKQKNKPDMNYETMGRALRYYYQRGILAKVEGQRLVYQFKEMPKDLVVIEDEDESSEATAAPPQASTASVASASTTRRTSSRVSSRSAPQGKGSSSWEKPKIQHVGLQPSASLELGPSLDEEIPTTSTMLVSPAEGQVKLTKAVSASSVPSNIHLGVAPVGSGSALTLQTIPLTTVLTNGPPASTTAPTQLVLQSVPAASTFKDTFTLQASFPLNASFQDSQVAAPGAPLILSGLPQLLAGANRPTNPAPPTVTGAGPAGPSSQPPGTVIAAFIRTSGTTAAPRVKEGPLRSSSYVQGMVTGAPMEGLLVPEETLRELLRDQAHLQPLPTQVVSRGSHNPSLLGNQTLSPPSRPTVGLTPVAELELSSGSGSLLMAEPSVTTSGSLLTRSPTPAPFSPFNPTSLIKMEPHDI
# ETV1, sequence (P50549 whole entry): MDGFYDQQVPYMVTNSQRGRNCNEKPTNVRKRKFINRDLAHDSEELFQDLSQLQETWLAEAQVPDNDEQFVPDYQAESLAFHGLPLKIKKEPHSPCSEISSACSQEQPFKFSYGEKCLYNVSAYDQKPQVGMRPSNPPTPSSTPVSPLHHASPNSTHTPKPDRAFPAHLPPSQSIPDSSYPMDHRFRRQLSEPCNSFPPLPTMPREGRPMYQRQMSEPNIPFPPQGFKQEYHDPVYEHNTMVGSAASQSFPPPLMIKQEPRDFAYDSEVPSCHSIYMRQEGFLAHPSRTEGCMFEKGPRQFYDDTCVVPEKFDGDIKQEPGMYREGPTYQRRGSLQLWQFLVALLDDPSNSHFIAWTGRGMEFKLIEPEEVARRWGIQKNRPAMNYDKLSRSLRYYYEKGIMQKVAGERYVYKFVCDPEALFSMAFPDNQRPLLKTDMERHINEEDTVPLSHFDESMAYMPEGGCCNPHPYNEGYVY
# CRX, sequence (O43186 whole entry): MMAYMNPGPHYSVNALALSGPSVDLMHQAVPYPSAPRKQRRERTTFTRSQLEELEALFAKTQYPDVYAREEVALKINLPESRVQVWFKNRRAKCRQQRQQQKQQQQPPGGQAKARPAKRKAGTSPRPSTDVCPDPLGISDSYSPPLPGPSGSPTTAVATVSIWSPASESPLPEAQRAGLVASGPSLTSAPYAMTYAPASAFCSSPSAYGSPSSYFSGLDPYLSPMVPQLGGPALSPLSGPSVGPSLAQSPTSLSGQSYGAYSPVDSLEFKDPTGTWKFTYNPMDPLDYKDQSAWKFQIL
# ETV5, sequence (P41161 whole entry): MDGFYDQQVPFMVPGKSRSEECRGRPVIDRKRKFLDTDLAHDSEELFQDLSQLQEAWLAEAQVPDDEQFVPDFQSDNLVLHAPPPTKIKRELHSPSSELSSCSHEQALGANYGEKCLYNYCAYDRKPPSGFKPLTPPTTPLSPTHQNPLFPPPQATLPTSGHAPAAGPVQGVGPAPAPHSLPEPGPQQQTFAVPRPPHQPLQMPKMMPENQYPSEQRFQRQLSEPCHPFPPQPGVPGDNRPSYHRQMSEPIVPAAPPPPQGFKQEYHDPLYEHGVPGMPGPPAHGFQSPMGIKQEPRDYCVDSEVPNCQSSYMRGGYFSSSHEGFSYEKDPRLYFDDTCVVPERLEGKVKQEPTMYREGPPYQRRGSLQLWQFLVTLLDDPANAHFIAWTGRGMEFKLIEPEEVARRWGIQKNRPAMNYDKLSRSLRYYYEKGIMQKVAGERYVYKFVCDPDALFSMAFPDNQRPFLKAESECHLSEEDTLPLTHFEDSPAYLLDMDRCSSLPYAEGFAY
# HSF1, sequence (Q00613 whole entry): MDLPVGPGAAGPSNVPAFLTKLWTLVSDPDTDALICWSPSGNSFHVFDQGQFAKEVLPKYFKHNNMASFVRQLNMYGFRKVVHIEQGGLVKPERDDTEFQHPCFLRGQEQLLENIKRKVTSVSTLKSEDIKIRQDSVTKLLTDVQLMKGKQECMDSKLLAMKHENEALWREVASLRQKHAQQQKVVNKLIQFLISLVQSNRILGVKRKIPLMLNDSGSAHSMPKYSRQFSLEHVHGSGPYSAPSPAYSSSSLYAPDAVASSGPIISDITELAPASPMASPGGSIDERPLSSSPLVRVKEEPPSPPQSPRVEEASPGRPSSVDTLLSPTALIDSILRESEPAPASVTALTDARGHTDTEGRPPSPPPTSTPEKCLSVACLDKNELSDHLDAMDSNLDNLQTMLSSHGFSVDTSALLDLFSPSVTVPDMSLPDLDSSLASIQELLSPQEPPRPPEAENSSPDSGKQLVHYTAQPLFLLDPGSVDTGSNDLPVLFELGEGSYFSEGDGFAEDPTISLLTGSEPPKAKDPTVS
# ELF1, sequence (P32519 whole entry): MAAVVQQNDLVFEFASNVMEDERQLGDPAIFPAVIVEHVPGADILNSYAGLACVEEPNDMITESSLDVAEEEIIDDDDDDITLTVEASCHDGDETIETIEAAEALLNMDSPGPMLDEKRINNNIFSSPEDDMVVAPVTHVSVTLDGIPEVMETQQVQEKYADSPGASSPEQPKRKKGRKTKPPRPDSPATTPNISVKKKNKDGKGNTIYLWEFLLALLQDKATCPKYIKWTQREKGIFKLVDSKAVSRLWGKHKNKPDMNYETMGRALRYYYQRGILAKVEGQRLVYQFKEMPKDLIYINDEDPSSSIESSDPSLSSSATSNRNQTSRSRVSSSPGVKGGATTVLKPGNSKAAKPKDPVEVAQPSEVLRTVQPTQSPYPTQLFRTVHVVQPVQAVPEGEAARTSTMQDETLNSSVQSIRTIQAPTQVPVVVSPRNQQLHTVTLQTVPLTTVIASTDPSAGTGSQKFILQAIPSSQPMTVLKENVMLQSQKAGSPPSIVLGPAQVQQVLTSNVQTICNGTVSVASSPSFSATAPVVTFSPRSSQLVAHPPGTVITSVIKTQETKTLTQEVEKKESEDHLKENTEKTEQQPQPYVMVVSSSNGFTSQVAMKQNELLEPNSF
# SPIB, sequence (Q01892 whole entry): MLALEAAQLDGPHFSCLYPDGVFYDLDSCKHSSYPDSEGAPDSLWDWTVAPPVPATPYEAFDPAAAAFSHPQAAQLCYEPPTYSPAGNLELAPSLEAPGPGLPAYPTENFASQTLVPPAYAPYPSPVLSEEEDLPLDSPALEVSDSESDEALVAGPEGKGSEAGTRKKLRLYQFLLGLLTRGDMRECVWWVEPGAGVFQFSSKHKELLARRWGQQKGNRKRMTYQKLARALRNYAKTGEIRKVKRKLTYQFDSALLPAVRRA
sequence,measurement,setting,value
AAACGC,binding signal,FLI1,"1.24 fold enrichment (6-mer frequency, TF over GST control)"
same,binding signal,ELK1,"1.17 fold enrichment (6-mer frequency, TF over GST control)"
same,binding signal,GABPA,"1.28 fold enrichment (6-mer frequency, TF over GST control)"
same,binding signal,ERG,"1.34 fold enrichment (6-mer frequency, TF over GST control)"
same,binding signal,ELF1,"1.27 fold enrichment (6-mer frequency, TF over GST control)"
same,binding signal,EHF,"1.25 fold enrichment (6-mer frequency, TF over GST control)"
same,binding signal,SPI1,"1.22 fold enrichment (6-mer frequency, TF over GST control)"
same,binding signal,SPIB,"1.22 fold enrichment (6-mer frequency, TF over GST control)"
same,binding signal,ELK3,"1.15 fold enrichment (6-mer frequency, TF over GST control)"
same,binding signal,FEV,"1.21 fold enrichment (6-mer frequency, TF over GST control)"
same,binding signal,ETV5,"1.28 fold enrichment (6-mer frequency, TF over GST control)"
same,binding signal,HSF1,"1.05 fold enrichment (6-mer frequency, TF over GST control)"
same,binding signal,SPIC,"1.29 fold enrichment (6-mer frequency, TF over GST control)"
same,binding signal,ELF4,"1.2 fold enrichment (6-mer frequency, TF over GST control)"
same,binding signal,ELK4,"1.27 fold enrichment (6-mer frequency, TF over GST control)"
same,binding signal,ETV2,"1.38 fold enrichment (6-mer frequency, TF over GST control)"
same,binding signal,ELF3,"1.21 fold enrichment (6-mer frequency, TF over GST control)"
same,binding signal,CRX,"1.04 fold enrichment (6-mer frequency, TF over GST control)"
same,binding signal,ETV1,"1.31 fold enrichment (6-mer frequency, TF over GST control)"

# — article PMC7862700, “An all-to-all approach to the identification of sequence-specific readers for epigenetic DNA modifications on cytosine”
